Data taken from PubChem BioAssay (NCI).
Several values for one entry are separate records, joined by “and”; a condition that tells them apart may be missing. Equal entries are not always repeated. Compounds without any hit were thinned out: in the full panel of roughly 83,000, 20% have a hit.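 Single-dose data. Exposure time 48 hours. Values below 10 considered active.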 Values without a mark were called inactive. Activity calls are given as the source filed them.

system: HL-60(TB) leukemia; experiment: NCI-60 one-dose screen, 48 h (100 = growth as untreated, 0 = no growth, -100 = all killed); conditions: 10 µM unless noted

Structure (SMILES) | growth
NC(=S)N/N=C/Cc1ccccc1 | 47.2%
C#COc1cccc(Nc2ncnc3ncc(NC(=O)CCl)cc23)c1 | -1.51% [6.25 µM] (active)
Cc1cc(C)cc(S(=O)(=O)n2ccc(-c3ccc4c(c3)CCC(C)(C)O4)n2)c1 | 99.8%
CC(C)[C@@]12C[C@@H](OC(=O)C3CO3)[C@@](C)(O1)[C@@H]1CC[C@@H](C)[C@H]1[C@@H]2OC(=O)/C=C/c1ccccc1 (some centres undefined) | 93.3%
O=C(O)c1ccc2c(c1)CCC2 | 68.3%
O=C(CCCCCCN1CC(=O)N2[C@H](c3cc(Br)cs3)c3[nH]c4ccccc4c3C[C@H]2C1=O)NO | 4.98% (active)
CCc1ccc(Nc2cc(C)nc3nc(C)nn23)cc1 | -54.6% (active)
CCN1/C(=C\c2cc[n+](CC)c3ccccc23)C=Cc2ccccc21 | 5.97% (active)
CN(C)c1ccc(Nc2cc(-c3cccc(OC(F)(F)F)c3)nc3ccc(N4CCCC4)cc23)cc1 | -15.6% (active)
O=C(/C=C/c1ccccc1)Oc1ccc(/C=C/c2cc(OC(=O)/C=C/c3ccccc3)cc(OC(=O)/C=C/c3ccccc3)c2)cc1 | 93%
CCCCNC(=O)Oc1ccc(/C(=C(/CC)Cc2ccccc2)c2ccc(OCCN3CCCCCC3)cc2)cc1 | -12.8% (active)
CN(C)Cc1ccc[nH]1 | 109%
C/C(=N\O)c1ccc(NC(=O)CSc2nnc(-c3ccccc3)n2-c2ccccc2)cc1 | 90.4%
Cn1ccc2c(c1=O)C(=O)c1nccc3c1c-2nc1ccccc13 | -67.4% (active)
CC(=O)N1N=C(c2cccc(Nc3ccncc3)c2)CC1c1ccccc1 (centres undefined) | 78.9%
C=CCN(CCOC(=O)c1ccc([N+](=O)[O-])cc1)CCOC(=O)c1ccc([N+](=O)[O-])cc1 | 88.1%
CN(C)CCNC(=O)n1cc(-c2ccncc2)c(-c2cc(O)cc(Cl)c2)n1 | 87.1%
CCOC(=O)c1cnc2ccccc2c1Cl | 122%
CN1CCN(CCOc2ccc(-c3cnc4c(-c5ccccc5F)cnn4c3)cc2)CC1 | -30.2% (active)
Nc1[nH]n2cc(-c3ccccc3)nc2c1N=Nc1ccc(S(N)(=O)=O)cc1 | 27.9%

Structure (SMILES) | growth
C[C@H]1[C@H]2[C@H]3CC[C@@H]4[C@@]5(C)C/C(=C/c6cccnc6)C(=O)C(C)(C)[C@@H]5CC[C@@]4(C)[C@]3(C)CC[C@]23CO[C@]1(C)[C@@H](C(=O)/C=C\c1cccnc1)C3 | 14.5%
CC(=O)O[C@H]1CC[C@@]2(C)[C@@H](CC[C@@H]3[C@@H]2CC[C@]2(C)C=C(C=O)C[C@@H]32)C1 | -37.5% (active)
O=C(OCc1ccc2c(Cl)cc(Cl)c(O)c2n1)N1CCN(C(=O)c2cc3cc(F)ccc3[nH]2)CC1 | -49.4% (active)
N#C/C(=C\c1ccc(-c2ccc(Br)cc2)o1)c1nc(-c2ccco2)cs1 | 89.3%
COc1ccc(/C=C2\Oc3cc(OCCN4CCC(Cc5ccccc5)CC4)ccc3C2=O)cc1OC | 99.7%
COc1ccc(-n2nnc(C(=O)O)c2-c2cc(OC)c(OC)c(OC)c2)cc1 | 98.8%
CCOc1cc(Br)c(C(C)NC(=O)c2cccc(OC)c2)cc1OCC (centres undefined) | 45.7%
CCN(CC)CCCNc1cccc2c(SCc3ccccc3)ccnc12 | -67.5% (active)
O=C1NC(=O)C2(CCCC2C(=O)O)N1 (centres undefined) | 97.1%
CCN(CC)CCCC(C)Nc1ccnc2cc(Oc3ccccc3)ccc12 (centres undefined) | 69% and 97.8%
O=C(O)c1ccc(Br)nc1 | 94.4%
COc1cc(C(=O)N2CCN(c3ccccc3)CC2)c2ccccc2n1 | -1.74% (active)
COc1cc(C2NC(c3ccc(Cl)cc3)C(C)C(=NC(=O)c3cnccn3)C2C)cc(OC)c1OC (centres undefined) | 98.4%
COc1ccc(-c2nc(NC(=O)CS(=O)(=O)c3ccc(F)cc3)sc2C)cc1 | 51.6%
COc1cc(/C=C/C(=O)Nc2cccnc2Nc2cc(OC)c(OC)c(OC)c2)cc(OC)c1OC | 89.1%
O=C1Nc2ccccc2SC1c1ccccc1Cl (centres undefined) | 71%
CCC(C)C1CCC(O)CC1 (centres undefined) | 99.3%
NS(=O)(=O)c1ccc(-n2ncc(NC(=O)Nc3ccc(S(=O)(=O)Nc4nccs4)cc3)c2-c2ccccc2)cc1 | 92.5%
Cc1ccccc1C1=N[C@@H](Cc2ccccc2)C(=O)c2c(nc3ccccn23)N1 | 125%
